# Laboratory results: PubChem BioAssay AID1918990 (ICCB-Longwood Screening Facility, Harvard Medical School, 2023)
# The campaign covered roughly 29,000 compounds. About 85 (0.3%) were called active.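 How the source made its calls: active means replicate mean overnight rise in green fluorescent reporter signal, 3 or more SD over negative controls; inactive means the rest.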 The sample as a whole holds a higher share of actives than the screen did. Square brackets hold non-standard residues; d marks the D form. Side chains are listed from the residue outwards. Peptide text beside a SMILES is read from it. * marks the point of attachment. X1 = CCC(C)C(N)C1=NC(C(=O)*)CS1; Orn = NCCC[CH](N)C(=O)O
# Test: activators of Burkholderia fixLJ two-component system, primary screen, B. multivorans, GFP reporter (AID 1918990)
# Settings: B. multivorans fixK-promoter GFP reporter, 18 h; hits give high values
row,SMILES,z-score
1,Cc1[nH]c(=O)[nH]c(=O)c1CC(=O)NCc1ccc(-c2ncon2)cc1,-1.58 (inactive)
2,Cc1ccc(OCC(=O)NC(c2ccc3c(c2)CCO3)C2CC(O)C2)cc1 (stereo not drawn),0.72 (inactive)
3,CCOC(=O)c1c(NC(=O)COc2cc(C)ccc2C(C)C)sc(C)c1C,-0.34 (inactive)
4,Cc1c[nH]c(CNC(=O)COCc2nc3ccc(F)cc3[nH]2)c(C)c1=O,-1.57 (inactive)
5,CNC(=O)c1cccc(NC(=O)CCCc2cccs2)c1C,-1.26 (inactive)
6,Cc1cccc2nc(-c3ccc(Cl)s3)c(Nc3ccc4c(c3)OCCO4)n12,0.38 (inactive)
7,CCOC(=O)c1ccc(NC(=O)CC2C(=O)N(c3cccc(OC)c3)C(=O)N2C2CCCCC2)cc1 (stereo not drawn),-0.28 (inactive)
8,CCCc1cc(CNC(=O)c2ccc3c(c2)OCC(=O)N3)on1,0.27 (inactive)
9,COC(=O)c1ccc(NC(=O)c2cccc3c2C(=O)N(C2CCCCC2)C3)cc1,-0.11 (inactive)
10,COc1ccc(NC(=O)CSc2nc3ncccc3[nH]2)c(OC)c1,1.38 (inactive)
11,Cn1c(=O)c2c(nc(SCC(=O)Nc3ccc(F)cc3)n2Cc2ccc(Cl)cc2)n(C)c1=O,-2.04 (inactive)
12,Cc1ccc(-c2nc3cccc(C)n3c2Nc2ccc3c(c2)OCCO3)cc1,0.46 (inactive)
13,Cc1ccc2oc3c(c(=O)c2c1)C(c1ccc(O)cc1)N(Cc1ccc2c(c1)OCO2)C3=O (stereo not drawn),-1.07 (inactive)
14,COc1cccc(-c2nc(CS(=O)(=O)CC(=O)NCCc3ccc(OC)c(OC)c3)c(C)o2)c1,-0.64 (inactive)
15,CCCn1nccc1S(=O)(=O)NCc1csc(-c2cnccn2)n1,-1.08 (inactive)
16,COC(=O)c1ccc(N2CCN(C(=O)c3csc(C)n3)CC2)cc1,-0.55 (inactive)
17,Cc1cc(C(=O)NCc2nc(N)n[nH]2)c2c(C)nn(C)c2n1,0.15 (inactive)
18,CCn1c(=O)c(=O)n(CC)c2cc(N3CCCCC3)c(NC(=O)c3cccc(F)c3)cc21,0.36 (inactive)
19,C#CC(C)(CC)NC(=O)Cn1nnc(-c2ccc(OCc3c(F)cccc3Cl)cc2)n1 (stereo not drawn),0.9 (inactive)
20,CN(C)C1CN(Cc2cnc(-c3ccc(Cl)cc3)nc2)CC1O (stereo not drawn),-0.39 (inactive)
21,O=C(c1ccnc(CC2COc3ccccc3C2)c1)N1CCOCC1 (stereo not drawn),1.09 (inactive)

row,SMILES,z-score
1,CCC(=O)N1CCc2cc(Br)cc(S(=O)(=O)CCC(=O)NCc3ccccc3OC)c21,-0.86 (inactive)
2,CC(NC(=O)CCN1CCN(C)CC1)c1cnn(-c2ccccc2)c1 (stereo not drawn),0.09 (inactive)
3,CCn1c(=O)c(=O)n(CC)c2cc(N3CCCCC3)c(NC(=O)c3ccc(Cl)cc3)cc21,15.3 (active)
4,Cc1cccc(C)c1OCC(=O)NC(Cc1c[nH]c2ccccc12)C(=O)O (stereo not drawn),0.01 (inactive)
5,COc1cc(C(=O)N2CCC(O)(c3ccc(C)cn3)CC2)nc(OC)n1,-2.73 (inactive)
6,CCCNC(=O)CCn1nc(-c2ccccc2)c2ccccc2c1=O,-2.63 (inactive)
7,COc1ccc(CNc2nc(-c3ccccc3)nn2C(=O)c2ccccc2OC)cc1,0.5 (inactive)
8,Cc1cc(C)cc(NS(=O)(=O)c2ccc3[nH]cc(C(=O)N4CCCCC4)c(=O)c3c2)c1,-1.09 (inactive)
9,Cc1ccc(NC(=O)C(Cc2ccccc2)NS(=O)(=O)c2ccc3c(c2)oc(=O)n3C)cc1C (stereo not drawn),0.54 (inactive)
10,COc1cccc(CNC(=O)c2cc(=O)[nH]c3ccc(S(=O)(=O)N4CCCCC4)cc23)c1,-0.5 (inactive)
11,COc1cc(OC)c(NC(=O)c2c3c(nn2C)-c2ccccc2SC3)cc1Cl,1.42 (inactive)
12,O=C1N(Cc2ccccc2)c2ccc(Cl)cc2C1(O)c1c[nH]c2ccccc12 (stereo not drawn),-2.44 (inactive)
13,CC(=O)N1CCCCC1C(=O)Nc1cccc(-n2cccn2)c1 (stereo not drawn),-4.62 (inactive)
14,COc1cc(C2c3c(oc4ccccc4c3=O)C(=O)N2c2nc(C)c(C)s2)ccc1O (stereo not drawn),-1 (inactive)
15,COc1cc(OC)c(N(C)C(=O)c2cc3c(=O)oc4ccccc4c3s2)cc1Cl,-1.12 (inactive)
16,Cc1ccc(-n2nc(CO)c(C(=O)NCCc3ccccc3)n2)cc1,-0.78 (inactive)
17,Cc1nc(SCCOc2ccc(Cl)cc2)[nH]c(=O)c1Cc1ccccc1,-1.27 (inactive)
18,CCc1ccccc1N1CC(c2nc3ccccc3n2CCCCOc2ccccc2)CC1=O (stereo not drawn),5.94 (active)
19,COc1ccc(C2=NC(c3ccncc3)=Nc3ccc(Br)cc3N2)cc1,-0.81 (inactive)
20,Cn1c(C2CCN(C(=O)CSc3nnc(N)s3)CC2)nc2ccccc21,0.47 (inactive)
21,COc1cc(NS(=O)(=O)c2cccs2)cc(OC)c1,-1.05 (inactive)

row,SMILES,z-score
1,COc1ccc(-c2noc(CCC(=O)N(C)c3ccccc3C)n2)cc1,-1.83 (inactive)
2,CCC1CCCCN1S(=O)(=O)c1ccc(NC(=O)c2cc(=O)c3ccccc3o2)cc1 (stereo not drawn),-1.59 (inactive)
3,CC(C)(C)NC(=O)CSc1nc(-c2ccc(F)cc2)cc(C(F)(F)F)n1,-1.55 (inactive)
4,O=C(NC1CCCC1Cc1ccc(F)cc1)c1cccc(=O)[nH]1 (stereo not drawn),0.15 (inactive)
5,CCCS(=O)(=O)c1c(Nc2ccccc2C)sc(C(=O)c2ccccc2)c1N,0.44 (inactive)
6,Cc1ccc(NC(=O)NC(C)c2c(-n3cccc3)sc(C)c2C)c(C)c1 (stereo not drawn),-1.6 (inactive)
7,CC(Cn1cccn1)NC1CCN(C(=O)c2cccnc2)CC1 (stereo not drawn),-2 (inactive)
8,COc1ccc(C(=O)Nc2onc3c2CCCC3)cc1,-2.06 (inactive)
9,CCOC(=O)c1ccc(-c2ccc(/C=C(\C#N)C(=O)Nc3ccc(OCC)cc3)o2)cc1,0.84 (inactive)
10,CCCOc1ccc(CNC(=O)C2CCN(c3nn4c(=O)cc(C)nc4s3)CC2)cc1,0.43 (inactive)
11,COc1ccc(-c2noc(CSc3nc(C)cc(=O)[nH]3)n2)cc1OC,-1.97 (inactive)
12,Cc1ccc(CN(C)S(=O)(=O)c2c(Cl)nc3sccn23)o1,1.01 (inactive)
13,COc1ccc(NC(=O)c2cnc(Nc3ccc(C)c(Cl)c3)c3ccccc23)cc1OC,0.07 (inactive)
14,CCc1ccccc1NC(=O)N1CCC2(CC1)Oc1ccccc1C(=O)N2Cc1ccccc1F,-0.81 (inactive)
15,CN(CCNC(=O)CN1CCCC(c2ccccc2)C1)S(C)(=O)=O (stereo not drawn),0.17 (inactive)
16,CCCCNC(=O)c1ccc2c(c1)NC(=O)C(C(C)C)N2 (stereo not drawn),0.08 (inactive)
17,Cc1c(CNC(C)c2ccccc2)c(C(=O)O)c(C)n1Cc1c(F)cccc1Cl (stereo not drawn),-2.09 (inactive)
18,CCOc1ccc(-c2n[nH]c3c2C(c2ccccc2OC)N(c2ccc(Br)cc2)C3=O)cc1 (stereo not drawn),-0.62 (inactive)
19,CCOc1ccccc1C(=O)NC1(C(F)(F)F)NC(=O)N(CCc2ccc(OC)c(OC)c2)C1=O (stereo not drawn),-3.27 (inactive)
20,CCOc1ccc(N2CC(c3nc4ccccc4n3CCOc3ccc(OC)cc3)CC2=O)cc1 (stereo not drawn),-4.05 (inactive)
21,CCc1ccccc1NS(=O)(=O)c1ccc2nc(-c3ccccc3)[nH]c2c1,-1.16 (inactive)

row,SMILES,z-score
1,CCc1ccc(CN(Cc2ccco2)C(=O)c2ccccc2Cl)cc1,1.11 (inactive)
2,Cc1nc(C2CCN(S(=O)(=O)CCC3CCS(=O)(=O)C3)CC2)no1 (stereo not drawn),0.66 (inactive)
3,CC(C)S(=O)(=O)c1oc(-c2ccc(F)cc2)nc1S(=O)(=O)c1ccc(F)cc1,-3.54 (inactive)
4,O=C(c1n[nH]c2ccccc12)N1CCc2nc(-c3cccc(F)c3)[nH]c2C1,-1.33 (inactive)
5,COc1ccc(N(C)C(=O)C2CCN(S(=O)(=O)c3cc(Br)cc4c3N(C(C)=O)CC4)CC2)cc1,-1.87 (inactive)
6,Cn1ccnc1C(O)c1cc2n(n1)CCN(Cc1cccc(Cl)c1)C2 (stereo not drawn),0.34 (inactive)
7,COc1ccc(NC(=O)CNC(=O)Cn2ccc3ccccc3c2=O)c(OC)c1,-2.14 (inactive)
8,CC(C)c1ccc2oc(-c3cc(NC(=O)c4cccs4)ccc3Cl)nc2c1,0.16 (inactive)
9,COC(=O)c1ccc(C2C(C(=O)Nc3ccccc3)=C(C)Nc3nc4ccccc4n32)cc1 (stereo not drawn),-1.77 (inactive)
10,COc1ccc(CNC(=O)Cn2nnc(-c3ccc(S(C)(=O)=O)cc3)n2)cc1,0.3 (inactive)
11,CCCSc1ncc(Cl)c(C(=O)Nc2c(C(=O)Nc3ccccc3)oc3ccccc23)n1,-0.41 (inactive)
12,CC(=O)N1CCN(Cc2cc(Cl)cc(Cl)c2)C2CS(=O)(=O)CC21 (stereo not drawn),1.37 (inactive)
13,CCC(C)C(N)C1=NC(C(=O)NC(CC(C)C)C(=O)NC(CCC(=O)O)C(=O)NC(C(=O)NCCCCC2NC(=O)C(CC(N)=O)NC(=O)C(CC(=O)O)NC(=O)C(Cc3cnc[nH]3)NC(=O)C(Cc3ccccc3)NC(=O)C(C(C)CC)NC(=O)C(CCCN)NC2=O)C(C)CC)CS1 (stereo not drawn) (cyclo(DNK([Ile-Glu-Leu-X1])[Orn]IFH); configuration not given here),-0.77 (inactive)
14,Cc1ccc(S(=O)(=O)N2CCCC(C(=O)CCc3ccccc3)C2)s1 (stereo not drawn),-1.15 (inactive)
15,c1ccc(-c2noc(CCn3ccnc3-c3cnsc3)n2)nc1,0.47 (inactive)
16,COc1cc2nc(NCC(C)c3ccccc3)n3nc(-c4ccccc4)nc3c2cc1OC (stereo not drawn),-0.67 (inactive)
17,COc1cccc(OCc2cc(C(=O)N(C)Cc3nncn3C)n[nH]2)c1,-1.49 (inactive)
18,CN1CCN(CC2(CNC(=O)CN(C)Cc3cccnc3)CC2)CC1,-0.08 (inactive)
19,CC1CCCCN1Cc1c(O)ccc2c(=O)c(-c3cccc(Cl)c3)c(C(F)(F)F)oc12 (stereo not drawn),-3.67 (inactive)
20,Cc1nc2nc(SCC(=O)N(Cc3ccccc3)C(C)C)nn2c(C)c1Cc1ccccc1Cl,-2.35 (inactive)
